Data published in PMC6792352, “Limited Chemical Structural Diversity Found to Modulate Thyroid Hormone Receptor in the Tox21 Chemical Library” (Environmental Health Perspectives, 2019).
Counter-ions that a name gives are not always drawn.

test system: thyroid hormone receptor (endogenous TRα and TRβ); design: species or system GH3-TRE-Luc (rat pituitary); GH3-TRE-Luc luciferase reporter, antagonist mode against 1 nM T3, loss of signal, qHTS; conditions: antagonist mode, 1 nM T3, no GH3 cytotoxicity hit, read-out: Average AC50 (uM) GH3-TRE-Antag

Q: `NC(=S)Nc1ccccc1` [1-Phenyl-2-thiourea] was tested. Which AC50 did it give?
A: 43.9 µM

Q: With `Clc1cc(Cl)c(-c2cc(Cl)c(Cl)cc2Cl)cc1Cl` [2,2',4,4',5,5'-Hexachlorobiphenyl] as the molecule, how does the AC50 read?
A: 35.4 µM

Q: Which AC50 does the source give for `Brc1ccc(Oc2cc(Br)c(Br)cc2Br)c(Br)c1` [2,2',4,4',5-Pentabromodiphenyl ether] here?
A: 39.4 µM

Q: For `COP(=S)(OC)Oc1ccc([N+](=O)[O-])cc1Cl` [Dicapthon], which AC50 is on record?
A: 79 µM

Q: For `COP(=S)(OC)Oc1ccc(S(=O)(=O)N(C)C)cc1` [Famphur], which AC50 is on record?
A: > 50 µM

Q: With `CC(C)=CCN1CC[C@]2(C)c3cc(O)ccc3C[C@H]1[C@H]2C` [(+)-Pentazocine succinate] as the molecule, how does the AC50 read?
A: 37.2 µM

Q: How did the AC50 turn out when `O=C(O)Cc1ccccc1` [Phenylacetic acid] was run?
A: 18.1 µM

Q: With `CCCCC(CC)COP(=O)(Oc1ccccc1)Oc1ccccc1` (stereo not drawn) [2-Ethylhexyl diphenyl phosphate] as the molecule, how does the AC50 read?
A: 48.3 µM

Q: For `OCC(c1ccc(Cl)cc1)c1ccc(Cl)cc1` [2,2-Bis(4-chlorophenyl)ethanol], which AC50 is on record?
A: 46.2 µM

Q: How did the AC50 turn out when `CCOc1ccc2c3c1O[C@H]1[C@@H](O)C=C[C@H]4[C@@H](C2)N(C)CC[C@@]341` [Ethylmorphine] was run?
A: 44.9 µM

Q: For `Oc1c(Br)cc(Br)cc1Br` [2,4,6-Tribromophenol], which AC50 is on record?
A: > 50 µM

Q: Which AC50 does the source give for `CC(C)(N)Cc1ccc(Cl)cc1` [Chlorphentermine hydrochloride] here?
A: 39.2 µM

Q: With `CNP(=O)(OC)Oc1ccc(C(C)(C)C)cc1Cl` (stereo not drawn) [Crufomate] as the molecule, how does the AC50 read?
A: 52.9 µM

Q: `CCOP(=S)(OCC)Oc1ccc2c(C)c(Cl)c(=O)oc2c1` [Coumaphos] was tested. Which AC50 did it give?
A: > 50 µM

Q: How did the AC50 turn out when `CCC1COC(Cn2cncn2)(c2ccc(Cl)cc2Cl)O1` (stereo not drawn) [Etaconazole] was run?
A: 36.8 µM

Q: With `Nc1ccccc1C(=O)Oc1ccc2ccccc2c1` [Naphthalen-2-yl 2-aminobenzoate] as the molecule, how does the AC50 read?
A: 82.4 µM

Q: With `c1ccc2c(c1)sc1ccccc12` [Dibenzothiophene] as the molecule, how does the AC50 read?
A: 33.4 µM

Q: For `CCCCCCCCCCCCBr` [1-Bromododecane], which AC50 is on record?
A: 93.3 µM

Q: How did the AC50 turn out when `COC1=CC=C2[C@H]3Cc4ccc(OC)c5c4[C@@]2(CCN3C)[C@H]1O5` [Thebaine] was run?
A: > 20 µM

Q: Which AC50 does the source give for `COP(=S)(OC)Oc1cc(Cl)c(Br)cc1Cl` [Bromofos] here?
A: 65.8 µM

Q: For `CCOP(=S)(OCC)Oc1cc(C)nc(C(C)C)n1` [Diazinon], which AC50 is on record?
A: 46.4 µM

Q: Which AC50 does the source give for `COc1ccc2[nH]cc(CCN(C(C)C)C(C)C)c2c1` [5-Methoxy-N,N-diisopropyltryptamine hydrochloride] here?
A: 70.7 µM

same assay, conditions: read-out: Average AC50 (uM) GH3-TRE-Antag; 24 h; antagonist

Q: With `O=C1Nc2ccc(Cl)cc2C(c2ccccc2)=NC1O` (stereo not drawn) [Oxazepam] as the molecule, how does the AC50 read?
A: > 50 µM

Q: How did the AC50 turn out when `CN1C(=O)C(O)N=C(c2ccccc2)c2cc(Cl)ccc21` (stereo not drawn) [Temazepam] was run?
A: > 50 µM

Q: Which AC50 does the source give for `CCCCCCCCC(=O)NCc1ccc(O)c(OC)c1` [Nonivamide] here?
A: > 50 µM

Q: Which AC50 does the source give for `Cc1ncc2n1-c1ccc(Cl)cc1C(c1ccccc1F)=NC2` [Midazolam hydrochloride] here?
A: 32.8 µM

Q: `CN(C)CCc1c[nH]c2cccc(O)c12` [Psilocin] was tested. Which AC50 did it give?
A: 91 µM
